Records with an inconclusive call do not appear. The source made the active and inactive calls. Calls come from the whole dose curve; as a rule, active = well fitted inhibition curve with a large enough effect in the repeat runs; inconclusive = weak or mixed curves, or effect the other way; inactive = no such curve, though single readings can be large or run the other way.

Results on 40 molecules are retold here after PubChem BioAssay (Tox21).
% is set by controls: 0 for no effect and ±100 for the full control effect; potency is the fitted concentration of half-maximal effect.

The assay has as its target Nuclear receptor ROR-gamma (Homo sapiens) (UniProt P51449). Kind of assay: qHTS assay to identify small molecule antagonists of the retinoid-related orphan receptor gamma (ROR-gamma) signaling pathway (AID 1159521; note: nearly all actives have a fitted effect of over 50% in size; for activity change, negative = inhibition: top concentration of the series differs between compounds). Conditions: Tet-on RORgamma CHO cells, RORE-luciferase, 16 h; series mostly up to 92.4 µM; activity change, negative = inhibition: at the top concentration. The text has this: U.S. Tox21 Program National Center for Advancing Translational Sciences [NCATS] NIH Chemical Genomics Center [NCGC] U.S. Environmental Protection Agency [EPA] National Institutes of Environmental Health Sciences [NIEHS] National Toxicology Program [NTP] U.S. Food and Drug Administration [FDA] Tox21 Assay Overview: Nuclear steroid hormone receptors are involved in many biological processes including inflammatory responses, cell proliferation, and apoptosis. Environmental factors or compounds disrupting these nuclear receptor pathways and gene expression may promote susceptibility to immunotoxicants and autoimmune diseases. One important group of these expression factors are the retinoid-related orphan receptors. To assess compounds that may interfere with the retinoid-related orphan receptor gamma (ROR-gamma) transcription factor, a cell-based luciferase assay was used. The CHO cell-based assay utilizes a TET-inducible ROR expression factor and ROR response element-LUC reporter gene. Reporter gene activity was induced using Doxycycline Hyclate and measured after 16 hr incubation. Tet-on ROR gamma CHO cells were used to screen against the Tox21 10K compound library for ROR gamma antagonists by quantification of decreased reporter gene activity in terms of decreased luminescence.
Tox21 Assay Protocol Summary: Tet-on ROR gamma CHO cells were dispensed at 1,000 cells in 4 uL of culture medium per well into white wall/solid bottom 1536-well plates using a Multidrop Combi (Thermo Scientific, Waltham, MA) dispenser. Following incubation at 37 C and 5% CO2 for 4 hr, 23 nL of compounds dissolved in DMSO, positive controls or DMSO only were transferred by a Pintool station (Kalypsys, San Diego, CA) and after 2 hr incubation at 37 C, one ul of 1 uM (final concentration) of Doxycycline Hyclate was added to all the wells by using a Flying Reagent Dispenser (FRD) (Aurora Discovery, San Diego, CA). After 16 hr incubation at 37 C and 5% CO2, 5 uL of ONE-Glo reagent (Promega Corporation, Madison, WI) was added to each assay plate using FRD. After 30 min incubation at room temperature, luminescence was quantified on a ViewLux plate reader (Perkin Elmer, Waltham, MA).
For `Cc1cccc(C)c1NC(=O)c1cc(S(N)(=O)=O)c(Cl)cc1O`, the “activity change, negative = inhibition” value was 59% [at 42.5 µM] (inactive).
Turning to `CCC(CO)(CO)[N+](=O)[O-]`, the “activity change, negative = inhibition” value is 2.65% (inactive).
On the same count and under the same terms, then `COC(CC(C)CCCC(C)(C)O)OC` (stereo not given), with 11.2% (inactive); and `CC1CCCC(=O)C1=O` (stereo not given), with -8.24% (inactive); and `CCOC(=O)c1c(N)sc2c1CCN(Cc1ccccc1)C2`, with -1.82% [at 42.5 µM] (inactive).
Same read-out and setting: then `COc1cc(NC(C)CCCN)c2ncccc2c1` (stereo not given), with 16.5% [at 42.5 µM] (inactive).
Take `Cc1ccc2nc(N)[nH]c(=O)c2c1Sc1ccncc1`: the “activity change, negative = inhibition” value was -7.71% [at 42.5 µM] (inactive).
Regarding `CC(=O)OCC(C)C`, the “activity change, negative = inhibition” value is 12.6% (inactive).
In the case of `O=C(O)CCS`, the “activity change, negative = inhibition” value is 38.9% (inactive).
As for `CC/C=C\C/C=C\C/C=C\CCCCCCCC(=O)OCC`, the “activity change, negative = inhibition” value is -2.88% (inactive).
On the same count and under the same terms, to `CCC(=O)OCc1ccc(OC)cc1` belongs 1.65% (inactive).
The same measure, in the same setting: then `CC(C)(O)c1coc(S(=O)(=O)NC(=O)Nc2c3c(cc4c2CCC4)CCC3)c1`, with -14.2% (inactive).
For the molecule `CC(=O)C(=O)CC(C)C`, the “activity change, negative = inhibition” value was 0.522% (inactive).
Same read-out and setting: then `CCOCCC(=O)OCC`, with 11.6% (inactive); and `CCCCCC`, with 7.73% (inactive).
On the same count and under the same terms, then `CCC(Cl)CC(Cl)C(Cl)C(Cl)C(Cl)C(C)Cl` (stereo not given), with 79.2% [at 19 µM] (inactive); and `CNC1CCCN(c2c(F)cc3c(=O)c(C(=O)O)cn(C4CC4)c3c2OC)C1` (stereo not given), with 33.1% [at 42.5 µM] (inactive).
The same measure, in the same setting: then `CC(C)c1ccc(C#N)cc1`, with 6.91% (inactive); and `CC(=O)OC(C)C[N+](C)(C)C` (stereo not given), with 31.6% [at 42.5 µM] (inactive).
With `CCCCCCCC(=O)Oc1c(Br)cc(C#N)cc1Br`, the Potency is 48.4 µM (active).
For the molecule `CC1CCCO1` (stereo not given), the “activity change, negative = inhibition” value is 6.73% (inactive).
On the same count and under the same terms, then `SCCc1cnccn1`, with 74% (inactive); and `O=[N+]([O-])c1ccc2ncccc2c1`, with 101% (inactive); and `CCCCCCCCCCCCCOS(=O)(=O)O`, with 1.93% (inactive).
In the case of `Nc1nc2ccc(OC(F)(F)F)cc2s1`, the “activity change, negative = inhibition” value was 132% [at 42.5 µM] (inactive).
As for `O[C@@H](CNC[C@H](O)[C@H]1CCc2cc(F)ccc2O1)[C@@H]1CCc2cc(F)ccc2O1`, the Potency is 23.7 µM (active).
`O=c1[nH][nH]c(=O)c2cc([N+](=O)[O-])ccc12`: the “activity change, negative = inhibition” value was 28.5% (inactive).
On the same count and under the same terms, to `CC[C@H]1OC(=O)[C@H](C)[C@@H](O[C@H]2C[C@@](C)(OC)[C@@H](O)[C@H](C)O2)[C@H](C)[C@@H](O[C@@H]2O[C@H](C)C[C@H](N(C)C)[C@H]2O)[C@](C)(O)C[C@@H](C)CN(C)[C@H](C)[C@@H](O)[C@]1(C)O` belongs -22.4% [at 42.5 µM] (inactive).
In the case of `Cc1c(C2(c3cc(Br)c(O)c(Br)c3C)OS(=O)(=O)c3ccccc32)cc(Br)c(O)c1Br`, the Potency was 5.93 µM (active).
`C[C@@H]1C[C@H]2[C@@H]3CCC4=CC(=O)C=C[C@]4(C)[C@@]3(F)[C@@H](O)C[C@]2(C)[C@@]1(O)C(=O)COP(=O)(O)O`: the “activity change, negative = inhibition” value was 12.1% (inactive).
Same read-out and setting: then `CCCCCCOC(=O)CCCCC`, with -7.42% (inactive); and `CC(C)C(=O)OCCOc1ccccc1`, with -5.59% (inactive).
The same measure, in the same setting: then `CC(=O)OCC1=C(C(=O)O)N2C(=O)[C@@H](NC(=O)CSc3ccncc3)[C@H]2SC1`, with 153% [at 42.5 µM] (inactive); and `O=C(O)CO`, with -2.11% (inactive).
Same read-out and setting: then `c1ccc(CCCc2ccncc2)cc1`, with 0.0144% (inactive).
As to `COC(=O)Nc1nc2ccc(C(=O)C3CC3)cc2[nH]1`, the “activity change, negative = inhibition” value was 56.1% [at 42.5 µM] (inactive).
On the same count and under the same terms, to `O=C(CCS)OCC(COC(=O)CCS)(COC(=O)CCS)COC(=O)CCS` belongs 2.77% (inactive); to `CC(=O)c1ccc[nH]1`, 4.08% (inactive); to `O=C(NC(Cc1cc(=O)[nH]c2ccccc12)C(=O)O)c1ccc(Cl)cc1` (stereo not given), 1.89% [at 42.5 µM] (inactive).
As for `CC(C)OC(=O)c1ccccc1C(=O)OC(C)C`, the “activity change, negative = inhibition” value was 1.17% (inactive).
